Test results: article PMC5540273 (PLoS ONE, 2017)

Tests used:
Conditions in all cases: concentration: 1 μM,replicates: in singlicate; n = 1
[1] = tested on: EPHA7
[2] = tested on: EPHA8
[3] = tested on: EPHB1
[4] = tested on: EPHB2
[5] = tested on: EPHB3
[6] = tested on: EPHB4
[7] = tested on: EPHB6
[8] = tested on: ERBB2
[9] = tested on: ERBB3
[10] = tested on: ERBB4
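Further: KINOMEscan kinase panel screen.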

SMILES | %Inh [1] [%] | %Inh [2] [%] | %Inh [3] [%] | %Inh [4] [%] | %Inh [5] [%] | %Inh [6] [%] | %Inh [7] [%] | %Inh [8] [%] | %Inh [9] [%] | %Inh [10] [%]
Cc1ccc2c(-c3ccncc3)c(-c3ccc(F)cc3)nn2c1.Cl [GW461484] | 7 | 15 | 0 | 0 | 5 | 0 | 27 | 21 | 0 | 3
Nc1nc(Nc2ccccc2)cc(-c2ccc3c(N)n[nH]c3c2)n1 [GSK2225749] | 0 | 0 | 4 | 0 | 0 | 0 | 0 | 32 | 0 | 0
C[C@@H]1CCN(C(=O)CC#N)C[C@@H]1N(C)c1ncnc2[nH]ccc12 | 21 | 10 | 0 | 0 | 0 | 0 | 10 | 0 | 0 | 15
O=C(NCCNc1ccnc(NCc2ccc(F)cc2)n1)c1cc2ccccc2s1 [GSK1379944] | 12 | 34 | 6 | 80 | 27 | 16 | 18 | 13 | 0 | 0
Cl.Cl.NC[C@H](CC1CCCCC1)NC(=O)c1cc(Br)c(-c2ccnc3[nH]ccc23)s1 [GSK1581427] | 14 | 52 | 17 | 0 | 5 | 10 | 10 | 1 | 0 | 22
Cc1n[nH]c2ccc(-c3cc(OC[C@@H](N)Cc4ccccc4)cnc3-c3ccoc3)cc12.O=C(O)C(F)(F)F.O=C(O)C(F)(F)F [GSK507358] | 10 | 21 | 0 | 0 | 14 | 8 | 8 | 77 | 0 | 64
C[C@@H](Oc1cc(-c2cnn(C3CCNCC3)c2)cnc1N)c1c(Cl)ccc(F)c1Cl | – | 54 | 68 | – | 16 | 52 | 99.6 | 7 | 0 | 0
Cc1occc1-c1nc(N)c(OC[C@@H](N)Cc2c[nH]c3ccccc23)cc1-c1cc2c(C)n[nH]c2cn1 [GSK1660450] | 3 | 24 | 24 | 0 | 23 | 11 | 0 | 79 | 0 | 56
NC(=O)c1cc(-c2ccccc2)cc2c(C3CCNCC3)c[nH]c12 [GSK301362] | 20 | 23 | 26 | 29 | 15 | 1 | 16 | 16 | 0 | 9
Cl.Cl.Nc1nc(-c2ccc3c(N)n[nH]c3c2)cc(N2CCCC(NC(=O)c3ccccc3)C2)n1 (stereo not drawn) [GSK2286775] | 11 | 16 | 27 | 10 | 11 | 3 | 26 | 0 | 0 | 33
Cc1cc(C(=O)Nc2ccc(Oc3ccc4nc(NC(=O)C5CC5)cn4n3)cc2)nn1-c1ccccc1 | 0 | 37 | 18 | 30 | 19 | 37 | 89 | 19 | 87 | 19
Cl.Oc1cc(-c2nc(-c3ccccc3)[nH]c2-c2ccncc2)ccc1Cl [SB-386023] | 9 | 14 | 0 | 0 | 22 | 30 | 14 | 0 | 0 | 23
CC(C)N1C(=O)Cc2cc(Nc3ncc(C(F)(F)F)c(NCc4cccc(S(C)(=O)=O)c4)n3)ccc21 | 12 | 5 | 16 | 3 | 0 | 0 | 49 | 15 | 13 | 0
CN(C)CCOc1ccc(-c2cc(-c3c[nH]nc3-c3ccccn3)ccn2)cc1 [GW835314] | 8 | 14 | 2 | 11 | 59 | 8 | 8 | 0 | 43 | 0
CCn1c(-c2nonc2N)nc2c(C#CC(C)(C)O)nc(OCCN)cc21.Cl.Cl [GSK902056] | 0 | 2 | 3 | 1 | 11 | 20 | 0 | 11 | 0 | 20
Cc1cc2cn[nH]c2cc1-c1cccc2c(N)c(C(N)=O)nnc12 | 19 | 11 | 15 | 0 | 0 | 0 | 64 | 14 | 30 | 87
CC(C)Nc1cc(-c2ccc3c(N)n[nH]c3c2)nc(N)n1 [GSK2221681] | 12 | 18 | 0 | 0 | 0 | 0 | 0 | 8 | 0 | 0
CCN(CC)CCOc1ccc(Nc2ncc3cc(-c4c(Cl)cccc4Cl)c(=O)n(C)c3n2)cc1 [SB-601273] | 11 | 99.6 | 99.8 | 100 | 99.9 | 100 | 98.9 | 92.8 | 99.4 | 82
CN(C)CC(O)COc1ccc(Nc2nccc(-c3cnn4nc(N5CCOCC5)ccc34)n2)cc1 (stereo not drawn) [GW767488] | 9 | 0 | 9 | 0 | 0 | 95.4 | 73 | 5 | 40 | 33
C=CC(=O)Nc1cc2c(Nc3ccc(F)c(Cl)c3)ncnc2cc1OCCCN1CCOCC1 [GW781483] | 8 | 33 | 9 | – | 0 | 24 | 52 | – | 83 | –
Cc1ccc(-n2nc(C(C)(C)C)cc2NC(=O)Nc2ccc(OCCN3CCOCC3)c3ccccc23)cc1 [GW839464] | 72 | 86 | – | 37 | 7 | 31 | 0 | 24 | 26 | 0
C[C@H]1Oc2cc(cnc2N)-c2c(nn(C)c2C#N)CN(C)C(=O)c2ccc(F)cc21 | 35 | 2 | 27 | 30 | 2 | 35 | 82 | 28 | 0 | 0
O=C(NCCCN1CCOC1=O)c1cnc(NCc2cc(Cl)ccc2Cl)nc1NC1CCCC1 | 2 | 4 | 8 | 12 | 24 | 16 | 19 | 46 | 0 | 9
CCN(CC)CCCCNc1ncc2cc(-c3c(Cl)cccc3Cl)c(NC(=O)NC(C)(C)C)nc2n1 | 0 | 99.9 | 99.9 | 93 | 26 | 92.6 | 98.9 | 35 | 68 | 38
Cl.Cl.NC[C@H](Cc1ccc(C(F)(F)F)cc1)NC(=O)c1cc(Br)c(-c2ccnc3[nH]ccc23)s1 [GSK1487252] | 10 | 47 | 12 | 10 | 20 | 14 | 12 | 9 | 0 | 41
COc1ccc(C[C@@H](CN)NC(=O)c2cc(Br)c(-c3ccnc4[nH]ccc34)s2)cc1.Cl.Cl [GSK1389063] | 12 | 59 | 19 | 1 | 31 | 32 | 35 | 25 | 0 | 38
CNC(=O)c1ccccc1Sc1ccc2c(/C=C/c3ccccn3)n[nH]c2c1 | 0 | 0 | 0 | 0 | 0 | 0 | 80 | 22 | 1 | 6
